# Hit rate of the full screen: of about 310,000 compounds, about 14,000 (4.5%) showed an effect of 50% or more. Effects have a minus sign here. What follows is part of a selection rich in strong results, with near analogues and random picks from the rest.
# Molecular target: human ether-à-go-go-related gene (hERG) potassium channel (human, UniProt Q12809)
# Assay: primary screen, population patch clamp on CHO cells stably expressing hERG; higher = less effect of the substance
# 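Also: peak tail current of the secondary pulse compared with the same well before compound.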
# Chain of human ether-à-go-go-related gene (hERG) potassium channel (Q12809 whole entry, looked up): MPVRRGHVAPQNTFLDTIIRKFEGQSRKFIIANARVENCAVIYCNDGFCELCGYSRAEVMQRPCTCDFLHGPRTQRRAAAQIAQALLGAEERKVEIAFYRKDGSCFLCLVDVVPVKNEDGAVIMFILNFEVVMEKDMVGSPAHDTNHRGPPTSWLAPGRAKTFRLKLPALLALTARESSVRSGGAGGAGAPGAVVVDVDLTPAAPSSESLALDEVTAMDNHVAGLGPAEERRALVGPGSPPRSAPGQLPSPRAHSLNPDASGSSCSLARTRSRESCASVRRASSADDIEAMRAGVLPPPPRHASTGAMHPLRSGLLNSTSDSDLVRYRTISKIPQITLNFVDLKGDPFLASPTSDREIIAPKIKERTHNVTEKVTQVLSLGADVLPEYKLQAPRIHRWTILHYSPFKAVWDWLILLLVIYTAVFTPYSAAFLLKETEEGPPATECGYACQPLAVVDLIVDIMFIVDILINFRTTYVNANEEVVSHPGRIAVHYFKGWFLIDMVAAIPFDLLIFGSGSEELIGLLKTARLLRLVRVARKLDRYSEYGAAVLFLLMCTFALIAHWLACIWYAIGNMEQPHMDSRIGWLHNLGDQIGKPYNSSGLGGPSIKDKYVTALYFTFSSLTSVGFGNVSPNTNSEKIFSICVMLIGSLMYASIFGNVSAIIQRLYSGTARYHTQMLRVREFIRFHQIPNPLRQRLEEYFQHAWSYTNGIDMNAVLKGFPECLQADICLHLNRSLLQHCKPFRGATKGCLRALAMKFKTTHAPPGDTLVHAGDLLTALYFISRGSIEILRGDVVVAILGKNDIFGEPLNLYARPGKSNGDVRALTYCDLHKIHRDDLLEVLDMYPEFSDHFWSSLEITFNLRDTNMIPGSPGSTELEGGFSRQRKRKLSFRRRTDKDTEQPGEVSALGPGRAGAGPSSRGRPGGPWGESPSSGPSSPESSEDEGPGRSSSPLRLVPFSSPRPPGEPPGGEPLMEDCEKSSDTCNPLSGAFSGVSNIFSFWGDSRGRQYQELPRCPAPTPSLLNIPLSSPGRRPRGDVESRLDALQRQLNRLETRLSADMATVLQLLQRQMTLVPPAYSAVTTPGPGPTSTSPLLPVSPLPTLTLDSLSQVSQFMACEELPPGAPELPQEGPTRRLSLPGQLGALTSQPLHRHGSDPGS
row,Compound,"hERG current change (%, negative = inhibition) at 10uM [%]"
1,COc1ccc(CC(=O)OCc2cc3ccc(C)cc3[nH]c2=O)cc1,9.18
2,Cc1ccc(N(CC(=O)Nc2ccc(F)cc2)S(=O)(=O)N2CCCC2)cc1,-27.1
3,CC(C)CCNC(=S)Nc1ccc2nc3n(c(=O)c2c1)CCCCC3,-46.2
4,O=C(NC1CCSc2ccccc21)c1cc([N+](=O)[O-])ccc1N1CCOCC1 (centres unmarked),-57.8
5,CCOCC(O)CSCc1ccc(Cl)cc1 (centres unmarked),1.1
6,CC(=O)n1cc([C@@H]2C=C(C(=O)N3CCOCC3)O[C@H](OCc3ccc(CO)cc3)C2)c2ccccc21,-74.8
7,CCN(CC)C(=O)CSc1nnc(-c2ccccc2)n1-c1ccccc1,17.8
8,CCCOC(=O)c1c(NC(=O)C2C3C=CC(C3)C2C(=O)O)sc2c1CCC(C)C2 (centres unmarked),-59.3
9,CCOc1ccc(C(=O)NCC(=O)OCc2cc([N+](=O)[O-])cc3c2OCOC3)cc1OCC,-12
10,O=C(NC1CCCCC1)c1cc(S(=O)(=O)N2CCOCC2)c(Cl)cc1Cl,13.6
11,COc1ccc(-c2nnc(SCC(=O)NCc3cccs3)n2C)cc1,-1.49
12,COc1ccc(S(=O)(=O)Nc2ccccc2-c2nnn(CC(=O)Nc3ccccc3OC)n2)cc1,5.49
13,C=CCn1c(SCC(=O)Nc2c(C)n(C)n(-c3ccccc3)c2=O)nc2scc(-c3ccccc3)c2c1=O,-56
14,Cc1cc(N)n2ncc(-c3cccc(Br)c3)c2n1,-2.75
15,CCC(Sc1nc2ccsc2c(=O)n1-c1ccc(Cl)c(C)c1)C(=O)NCc1ccco1 (centres unmarked),-16.8
16,O=C(CSc1nnc(-c2ccccc2)o1)N1CCOCC1,6.37
17,COc1ccc(N2CCN(C(=O)c3oc4ccccc4c3NC(=O)Cc3cccc(OC)c3)CC2)cc1,-30.2
18,COc1cc(NC(=O)Cn2cnc3c(nc4n3CCCCC4)c2=O)cc(OC)c1OC,22.8
19,CCOC(=O)c1ccc(NC(=O)N2CCN(c3cccc(OC)c3)CC2)cc1,-16.5
20,O=S(=O)(NC1CCSc2ccccc21)c1ccc(Cl)nc1 (centres unmarked),-18.1
21,O=S(=O)(Nc1ccc(N2CCOCC2)cc1)c1ccc2ccccc2c1,3.3
22,CC(=O)Nc1ccc(S(=O)(=O)N2CCN(c3cc(C)nc4ccccc34)CC2)cc1,-88.5
23,CN(C)Cc1nc2ccccc2c(=O)n1Cc1nc(-c2cccc([N+](=O)[O-])c2)cs1,-36.9
24,O=C(NCc1ccco1)c1ccccc1Br,7.63
25,CC(Nc1ccccc1CO)C(=O)Nc1cccc(Cl)c1Cl (centres unmarked),5.35
26,O=C(CCN1C(=O)c2ccccc2C1=O)OCN1C(=O)c2ccccc2C1=O,-11.5
27,Cc1ccccc1C(=O)c1cccn1CC(=O)N1CCCCC1,10.6
28,O=C1NC(=O)C(CCc2ccncc2)(CCc2ccncc2)C(=O)N1CCc1ccc(F)cc1,-68.5
29,O=C(NC1CCOCC1)C1CCC(=O)N(Cc2cccc(C(F)(F)F)c2)C1 (centres unmarked),13.7

# From publication PMC4336329 (PLoS ONE, 2015)
